From PubChem BioAssay
TDP1 cell CPT = qHTS for Inhibitors of human tyrosyl-DNA phosphodiesterase 1 (TDP1): qHTS in cells in presence of CPT. 420,000 compounds, 12% hits. Potency, µM (titrated, usually from 46.2 µM), for the others: top-dose activity change, negative = growth inhibition, most hits filed as inhibitors. chicken DT40 Tdp1-/-;hTDP1 cells + 20 nM CPT, ATP luminescence, 48 h; also: potency is read from the fitted curve at half-maximal effect; nearly all actives have a fitted effect of over 55% in size
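Chicken DT40 Tdp1-/- cells complemented with human TDP1, 400 cells/well, exposed to compounds plus 20 nM camptothecin for at least 48 h at 37 C; viability read as ATP content by CellTiter-Glo luminescence.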
TDP1 cell noCPT = qHTS for Inhibitors of human tyrosyl-DNA phosphodiesterase 1 (TDP1): qHTS in cells in absence of CPT; 420,000 compounds, 15% hits; Potency, µM (doses to about 46.2 µM), for the others: at the highest dose activity change, negative = growth inhibition, hits mostly inhibitors; AID 686978, 2013; DT40 Tdp1-/- hTDP1 cells, no CPT, ATP luminescence, 48 h; also: potency is read from the fitted curve at half-maximal effect; nearly all actives have a fitted effect of over 55% in size
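Chicken DT40 Tdp1-/- cells stably complemented with human TDP1 were seeded at 400 cells/well with DMSO in place of 20 nM camptothecin. After compound pinning, cells grew at least 48 hr at 37 °C; viability read by CellTiter-Glo luminescence.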
IL-1B inflam inh = qHTS for Inhibitors of Inflammasome Signaling: IL-1-beta AlphaLISA Primary Screen | 360,000 compounds, 4.7% hits | THP-1 LPS/ATP IL-1B secretion, AlphaLISA, 16 h; hits give low values | activity change, % at 57.5 µM; in the data active = activity change below about -50%; inconclusive = mostly about -30% to -49%
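Secreted IL-1B measured by AlphaLISA bead assay after 16 h compound exposure of THP-1 cells; compounds (final up to 57.5 uM) added 1 h before LPS (250 ng/mL) and ATP (1.25 mM) stimulation; lower signal means less secretion.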
HT1080 IDH1KD tx = qHTS for induction of synthetic lethality in tumor cells producing 2HG: qHTS for the HT-1080-IDH1KD cell line | HT-1080 IDH1 knockdown viability, ATP luminescence, 48 h | Potency, µM (highest dose often 46.1 µM), for inactives: at the top dose activity, negative = toxicity, hits mostly cytotoxic | 360,000 compounds, 2% hits;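 also: potency is read from the fitted curve at half-maximal effect; 0% = DMSO wells and -100% = cell-free medium wells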
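Knockdown cells (IDH1KD HT-1080) received compounds 2 h after plating at 750 cells/well and were kept 48 h at 37 °C in 5% FBS RPMI. A CellTiter-Glo luminescence read gave % activity for curve fitting.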
HT1080-NT tox = qHTS for induction of synthetic lethality in tumor cells producing 2HG: qHTS for the HT-1080-NT fibrosarcoma cell line. HT-1080-NT fibrosarcoma viability, CellTiter-Glo ATP luminescence, 48 h. Potency, µM (highest dose often 46.1 µM), inactives show at the highest dose activity, negative = less viability, usual class: cytotoxic. 360,000 compounds, 1.6% hits;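 also: NT is the 2HG producing partner of a matched IDH1 knockdown line; potency is read from the fitted curve at half-maximal effect; 0% = DMSO-treated cells and -100% = media-only wells without cells; nearly all actives have a fitted effect of over 55% in size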
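Compounds were tested in concentration-response format on HT-1080-NT cells for 48 hours at 37 degrees C. Cell viability came from CellTiter-Glo luminescence; curves were classified by r2, response magnitude and activity.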
Numbers without * were called inactive; ? = inconclusive; . = not tested or not shown. Compounds with a hit are over-represented: about 19% of the library has one in this group of screens. Unless noted, calls follow the shape of the dose curve; as a rule, active = well fitted curve in the direction sought with a large enough effect; inconclusive = small, poorly fitted or top-dose-only effect, or another doubt; inactive = no such curve, though single readings can be large; an effect the other way counts as inactive or inconclusive. Unless noted, % is scaled to controls: 0 for no effect and ±100 for the full control effect.

SMILES	TDP1 cell CPT	TDP1 cell noCPT	IL-1B inflam inh	HT1080 IDH1KD tx	HT1080-NT tox
CSc1ccc(/C=N/NC(=O)c2cccc(O)c2)cc1	?	?	-3	?	?
CCCN(C(=O)c1cc(S(=O)(=O)N2CCc3ccccc32)cn1C)c1ccc(OCC)cc1	?	21µM*	.	.	.
CCOc1ccccc1NC(=O)N1CCN(Cc2nc3ccc(C)cc3o2)CC1	-22%	-22%	.	.	.
CCNC(=S)NN=C1c2ccccc2-c2ccccc21	3.7µM*	3.7µM*	?	-3%	-15%
O=C(Nc1ccccc1)c1cc(C2CCCCN2C(=O)c2ccccc2)on1 (configuration not stated)	21µM*	?	18	22%	19%
COc1cc(/C=N/NC(=O)C(=O)N2CCCCCC2)ccc1O	0%	8%	8	2%	8%
CN(Cc1nc2ccccc2n1C)C(=O)c1ccco1	-5%	19%	9	11%	6%
O=C1[C@H]2[C@@H](C(=O)N1c1cc(Cl)cc(Cl)c1)[C@]1(C(=O)Nc3ccccc31)N1CCC[C@@H]21	-26%	-6%	0	?	-17%
CCCCNS(=O)(=O)c1ccc2nc(SCC(=O)c3ccc(C#N)cc3)[nH]c2c1	-22%	-27%	6	-6%	-8%
O=C(Nc1cccc(OC(F)(F)F)c1)C1Cc2c(-c3ccc(Cl)cc3)ccnc2O1 (configuration not stated)	?	?	-25	?	?
N#C/C(=C(/O)c1ccc([N+](=O)[O-])o1)c1nc2ccccc2[nH]1	12µM*	18µM*	0	-1%	24%
Cc1cccc(CN2C(=O)N(c3ccc(C(C)C)cc3)S(=O)(=O)c3ccccc32)c1	?	23µM*	.	.	.
CCOC(=O)c1sc(NC(=O)c2cc(-c3ccc(C)cc3)nc3ccccc23)c(C#N)c1C	21µM*	16µM*	-5	?	16µM*
CCOc1ccc(NC(=O)CC2C(=O)OCCN2CC)cc1 (configuration not stated)	8.2µM*	?	.	.	.
COc1cc(NS(=O)(=O)c2ccc3c(c2)CCN3S(C)(=O)=O)cc(OC)c1	18µM*	5.2µM*	.	.	.
COc1ccc(-n2c(=O)c3c4c(sc3n(CC(N)=O)c2=O)CCCCC4)cc1	-11%	-8%	-8	12%	-4%
Cc1nc(Nc2ccccc2C(F)(F)F)sc1C(=O)N(C)C	-2%	?	-52*	-9%	6%
O=C(Nc1cccc(-c2nc3ccccc3s2)c1)c1cccs1	?	?	0	?	?
COc1ccc2nc(NC(=O)c3ccoc3C)sc2c1	?	?	-9	11µM*	10µM*
COc1cccc(NC(=O)C2(C)CCN2Cc2ccc(OC(C)C)cc2)c1 (configuration not stated)	?	?	0	5%	9%
CCCCNC(=O)CCN1N=C(c2ccccc2)CCC1=O	-22%	-2%	-8	24%	7%
Cc1ccc(S(=O)(=O)N2CCC(C(=O)Nc3ccc(N4CCOCC4)cc3)CC2)cc1C	-2%	-20%	13	10%	5%
C[C@H](CO)N1C[C@H](C)[C@@H](CN(C)S(=O)(=O)c2ccc(Cl)cc2)Oc2ccc(NS(=O)(=O)c3ccccc3)cc2CC1=O	10µM*	?	-27	?	-22%
COc1cc2c(cc1OC)C(c1ccc(-c3ccccc3Cl)o1)=NCC2	6.5µM*	2.3µM*	-92*	13µM*	?
Cc1ccc(C(=O)N2CCCC(N3CCN(c4cccc(C(F)(F)F)c4)CC3)C2)s1 (configuration not stated)	1.3µM*	6.5µM*	-9	-24%	?
COc1cccc(C(=O)Nc2ccccc2-c2nc3ccccc3s2)c1	-4%	?	.	.	.
CN(C)CCNC(=O)c1ccccc1	-13%	-10%	15	1%	0%
